The text below walks through data of publication PMC8384837, “Expanding the binding specificity for RNA recognition by a PUF domain”.

What all share (test): yeast three-hybrid, YBZ-1, SC-Leu-His + 0.5 mM 3-AT, 4 days
Settings in all cases: tags: N-Gal4 AD-HA kept; label: inside an RPR1-promoter hybrid RNA with tandem MS2 sites; ssRNA

The target in one test is PUM1 PUF domain R3-GCK (Homo sapiens, UniProt Q14671 828-1176, C935G;R936C;Q939K). Summed up: (§1)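 The interaction score is the log change in variant frequency from input to selection. Scores were computed in log2 with a pseudocount of 1 for absent variants, using Illumina sequencing of PCR-amplified repeat regions. The input came from four days on SC-Leu and the selection from four days on SC-Leu-His + 0.5 mM 3-AT. The cells were strain YBZ-1 (LexA–MS2 coat fusion, HIS3 reporter) co-expressing Pumilio-1 PUF domain libraries and matching RNA elements from a centromeric plasmid.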

Another test deals with PUM1 PUF domain R1-KFL (Homo sapiens, UniProt Q14671 828-1176, S863K;R864F;Q867L). Summed up: as §1
The target of another test is T1, PUM1 PUF domain R6-IFG (Homo sapiens, UniProt Q14671 828-1176, N1043I;Y1044F;Q1047G).
T1 sequence: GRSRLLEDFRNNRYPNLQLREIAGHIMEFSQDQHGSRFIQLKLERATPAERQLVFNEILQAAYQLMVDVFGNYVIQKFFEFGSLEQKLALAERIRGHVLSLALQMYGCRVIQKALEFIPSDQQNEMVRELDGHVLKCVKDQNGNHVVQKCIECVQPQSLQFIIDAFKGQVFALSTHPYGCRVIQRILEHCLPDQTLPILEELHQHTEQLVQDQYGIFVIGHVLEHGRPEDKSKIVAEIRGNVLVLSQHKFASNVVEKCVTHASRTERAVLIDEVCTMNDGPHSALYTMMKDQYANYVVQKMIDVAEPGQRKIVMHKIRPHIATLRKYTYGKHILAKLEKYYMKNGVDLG
Summed up: as §1

The target in a further test is T2, PUM1 PUF domain R6-IWG (Homo sapiens, UniProt Q14671 828-1176, N1043I;Y1044W;Q1047G).
T2 sequence: T1 sequence with F217W
Summed up: as §1

The target in the next test is PUM1 PUF domain R7-CSR (Homo sapiens, UniProt Q14671 828-1176, S1079C;N1080S;E1083R). Summed up: as §1
In another test the target is PUM1 PUF domain R7-LMF (Homo sapiens, UniProt Q14671 828-1176, S1079L;N1080M;E1083F). Summed up: as §1
The target in the next test is PUM1 PUF domain R8-PFR (Homo sapiens, UniProt Q14671 828-1176, N1122P;Y1123F;Q1126R). Summed up:
as §1

In another test the target is T3, PUM1 PUF domain R6-QYV (Homo sapiens, UniProt Q14671 828-1176, N1043Q;Q1047V).
T3 sequence: T1 sequence with I216Q, F217Y, G220V
Summed up:
as §1

The next test concerns the target T4, PUM1 PUF domain R6-KYL (Homo sapiens, UniProt Q14671 828-1176, N1043K;Q1047L).
T4 sequence: T1 sequence with I216K, F217Y, G220L
Summed up:
as §1

The target of the next test is PUM1 PUF domain R3-DWV (Homo sapiens, UniProt Q14671 828-1176, C935D;R936W;Q939V). Summed up: as §1
A further test concerns the target PUM1 PUF domain R3-YYR (Homo sapiens, UniProt Q14671 828-1176, C935Y;R936Y;Q939R). Summed up: as §1
In another test the target is PUM1 PUF domain R2-NYP (Homo sapiens, UniProt Q14671 828-1176, Q903P). Summed up: as §1
A further test concerns the target PUM1 PUF domain R2-LPC (Homo sapiens, UniProt Q14671 828-1176, N899L;Y900P;Q903C). Summed up:
as §1

The target of another test is PUM1 PUF domain R2-KVA (Homo sapiens, UniProt Q14671 828-1176, N899K;Y900V;Q903A). Summed up: as §1

Positions count from the first letter of the chain named.

PUM1 PUF domain R2-NYP, sequence (Q14671 828-1176 Q903P): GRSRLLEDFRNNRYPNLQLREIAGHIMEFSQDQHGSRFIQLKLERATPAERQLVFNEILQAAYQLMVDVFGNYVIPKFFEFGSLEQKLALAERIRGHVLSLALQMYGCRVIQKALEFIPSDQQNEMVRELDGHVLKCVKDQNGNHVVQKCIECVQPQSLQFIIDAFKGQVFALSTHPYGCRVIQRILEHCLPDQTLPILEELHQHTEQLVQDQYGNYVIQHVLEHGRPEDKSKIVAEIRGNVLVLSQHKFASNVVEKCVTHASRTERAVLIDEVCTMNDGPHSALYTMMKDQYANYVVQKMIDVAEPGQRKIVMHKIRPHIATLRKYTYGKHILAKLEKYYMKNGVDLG
PUM1 PUF domain R2-LPC, sequence (Q14671 828-1176 N899L/Y900P/Q903C): as the sequence (Q14671 828-1176 Q903P) above, with N72L, Y73P, P76C counted along it
PUM1 PUF domain R3-YYR, sequence (Q14671 828-1176 C935Y/R936Y/Q939R): as the sequence (Q14671 828-1176 Q903P) above, with P76Q, C108Y, R109Y, Q112R counted along it
PUM1 PUF domain R3-DWV, sequence (Q14671 828-1176 C935D/R936W/Q939V): as the sequence (Q14671 828-1176 Q903P) above, with P76Q, C108D, R109W, Q112V counted along it
PUM1 PUF domain R7-LMF, sequence (Q14671 828-1176 S1079L/N1080M/E1083F): as the sequence (Q14671 828-1176 Q903P) above, with P76Q, S252L, N253M, E256F counted along it
PUM1 PUF domain R2-KVA, sequence (Q14671 828-1176 N899K/Y900V/Q903A): as the sequence (Q14671 828-1176 Q903P) above, with N72K, Y73V, P76A counted along it
PUM1 PUF domain R3-GCK, sequence (Q14671 828-1176 C935G/R936C/Q939K): as the sequence (Q14671 828-1176 Q903P) above, with P76Q, C108G, R109C, Q112K counted along it

With “GGCUAGAACUAGUGGAUCCCCCGGCGCCCGGCGGCUCGAGCCCGGGUAAGUGUAAUUAGUCUGCAUGCCGCCGGGCGCCAUGCCUGCAGGUCGACUCUAGAAAACAUG”, the binding signal with PUM1 PUF domain R3-GCK was 2.81 log2 enrichment (interaction score).
Consider “GGCUAGAACUAGUGGAUCCCCCGGCGCCCGGCGGCUCGAGCCCGGGUAAGUGUAAAUCGUCUGCAUGCCGCCGGGCGCCAUGCCUGCAGGUCGACUCUAGAAAACAUG”, for which the binding signal in the test with PUM1 PUF domain R1-KFL is 4.43 log2 enrichment (interaction score).
On to “GGCUAGAACUAGUGGAUCCCCCGGCGCCCGGCGGCUCGAGCCCGGGUAAGUGAAAAUAGUCUGCAUGCCGCCGGGCGCCAUGCCUGCAGGUCGACUCUAGAAAACAUG”, for which the binding signal with PUM1 PUF domain R6-IFG is 4.32 log2 enrichment (interaction score); with PUM1 PUF domain R6-IWG, 1.15 log2 enrichment (interaction score).
With “GGCUAGAACUAGUGGAUCCCCCGGCGCCCGGCGGCUCGAGCCCGGGUAAGUUUAAAUAGUCUGCAUGCCGCCGGGCGCCAUGCCUGCAGGUCGACUCUAGAAAACAUG”, the binding signal with PUM1 PUF domain R7-CSR was 3.61 log2 enrichment (interaction score); with PUM1 PUF domain R7-LMF it was 3.84 log2 enrichment (interaction score).
For “GGCUAGAACUAGUGGAUCCCCCGGCGCCCGGCGGCUCGAGCCCGGGUAAGUGUAAAUAGUCUGCAUGCCGCCGGGCGCCAUGCCUGCAGGUCGACUCUAGAAAACAUG”, the binding signal is 3.82 log2 enrichment (interaction score) with PUM1 PUF domain R8-PFR; 3.63 log2 enrichment (interaction score) in the test with PUM1 PUF domain R6-QYV; 5.29 log2 enrichment (interaction score) in the test with PUM1 PUF domain R6-KYL; 3.59 log2 enrichment (interaction score) in the test with PUM1 PUF domain R6-IWG; 2.15 log2 enrichment (interaction score) with PUM1 PUF domain R3-DWV; 3.94 log2 enrichment (interaction score) in the test with PUM1 PUF domain R3-YYR. Also, the binding signal in the test with PUM1 PUF domain R2-NYP is 4.08 log2 enrichment (interaction score).
In the case of “GGCUAGAACUAGUGGAUCCCCCGGCGCCCGGCGGCUCGAGCCCGGGUAAGUGUAAAGAGUCUGCAUGCCGCCGGGCGCCAUGCCUGCAGGUCGACUCUAGAAAACAUG”, the binding signal in the test with PUM1 PUF domain R2-LPC was 3.13 log2 enrichment (interaction score); with PUM1 PUF domain R2-KVA it was 3.4 log2 enrichment (interaction score).
